# Unmarked numbers belong to inactive results. Calls come from the whole dose curve; as a rule, active = well fitted curve in the direction sought with a large enough effect; inconclusive = small, poorly fitted or top-dose-only effect, or another doubt; inactive = no such curve, though single readings can be large; an effect the other way counts as inactive or inconclusive. Records with an inconclusive call do not appear.
# Experiment: Cellular Toxicity (caspase-3) Jurkat (AID 655);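 note: cells exposed to compound for 16 h at 37 °C before reading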
# Conditions: Jurkat caspase-3 activation, luminescence; caspase-3 activation: at 92.2 µM (top of the series), DMSO = 0%, tamoxifen = 100%
# Outline: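 qHTS in human Jurkat T-cell leukemia line: 16 hr compound treatment at 37 °C, caspase-3/7 activity measured by Caspase-Glo luminescence. AC50 derived from Hill equation.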
row,SMILES,caspase-3 activation
1,Cc1cc(C)c(N)cc1C,-1.78%
2,Cc1cccc2ccccc12,-1.75%
3,C=C(C)C(=O)OCC(C)C,0.091%
4,O=Cc1ccc(C(=O)O)cc1,0.522%
5,CCOc1cc(OCC)c(C(C)=O)cc1OCC,-0.274%
6,CCCCC(CC)CNCC(CC)CCCC (stereo not given),1.24%
7,C=CCOC(=O)COCCC(C)C,-0.573%
8,ICCc1ccccc1,0.274%
9,Cc1ccccc1C(N)=O,1.13%
10,CNC(=O)c1ccccc1,0.307%
11,ClCCl,1.06%
12,CCOc1ccc(NC(C)=O)cc1N,0.0364%
13,Nc1ccc(F)cc1F,1.31%
14,CC(=O)c1ccc([N+](=O)[O-])cc1,0.818%
15,CCCCN(CCO)CCCC,-0.474%
16,BrC(Br)C(Br)Br,0.993%
17,Nc1nc(CC(=O)O)cs1,0.779%
18,O=[N+]([O-])c1cc(C(F)(F)F)ccc1Cl,0.364%
19,Cc1ccc(C(C)(C)C)cc1,1.39%
20,CC(C)=CCl,-0.417%

row,SMILES,caspase-3 activation
1,O=Cc1ccc(Cl)cc1,-1.13%
2,NC(=O)c1cccc([N+](=O)[O-])c1,-0.315%
3,C=CCn1c(=O)n(CC=C)c(=O)n(CC=C)c1=O,-0.997%
4,Cc1cc(C)cc([N+](=O)[O-])c1,-1.49%
5,CC(=O)OC(C)C,-0.432%
6,CCC(=O)/C=C/C1C(C)=CCCC1(C)C (stereo not given),2.94%
7,CC(=O)CCc1ccccc1,-1.19%
8,CCCCOCCOCCOCCCC,0.193%
9,Cc1cc(C(=O)O)ccc1[N+](=O)[O-],-1.06%
10,Cc1cccc(C)c1O,-0.87%
11,O=c1[nH][nH]c(=O)c2cc([N+](=O)[O-])ccc12,-0.126%
12,CC(C)CCOC(=O)/C=C/c1ccccc1,0.824%
13,NC(=O)CCCCC(N)=O,2.15%
14,ON=C1CCCCC1,-0.266%
15,CC(=O)Nc1ccccc1C,1.08%
16,COC(=O)CS,-2.15%
17,Cc1ccc2cccnc2c1,-0.667%
18,Cc1cccc([N+](=O)[O-])c1C(=O)O,0.48%
19,CCOc1cccc(N)c1,-1.1%

# Experiment: Cellular Toxicity (caspase-3) HUV-EC-C (AID 656);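 note: cells exposed to compound for 16 h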
# Conditions: HUV-EC-C cells, caspase-3 activation (apoptosis), vehicle = 0, 100 µM tamoxifen = 100%; series mostly up to 92.2 µM; caspase-3 activation: at the top concentration
# Outline: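 Concentration-dependent caspase 3/7 induction was assessed in HUV-EC-C cells exposed for 16 hours. Data scaled between DMSO and tamoxifen (100 uM) controls.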
row,SMILES,caspase-3 activation
1,Cc1cc(C)c(N)cc1C,0.464%
2,Cc1cccc2ccccc12,0.764%
3,C=C(C)C(=O)OCC(C)C,1.36%
4,O=Cc1ccc(C(=O)O)cc1,-4.59%
5,CCOc1cc(OCC)c(C(C)=O)cc1OCC,-1.19%
6,CCCCC(CC)CNCC(CC)CCCC (stereo not given),0.652%
7,C=CCOC(=O)COCCC(C)C,1.71%
8,ICCc1ccccc1,-3.07%
9,Cc1ccccc1C(N)=O,0.0236%
10,CNC(=O)c1ccccc1,5.75%
11,ClCCl,5.3%
12,Nc1ccc(F)cc1F,1.99%
13,CC(=O)c1ccc([N+](=O)[O-])cc1,-1.9%
14,CCCCN(CCO)CCCC,-4.85%
15,BrC(Br)C(Br)Br,3.26%
16,CC(C)=CCl,-1.45%

row,SMILES,caspase-3 activation
1,O=Cc1ccc(Cl)cc1,-0.197%
2,NC(=O)c1cccc([N+](=O)[O-])c1,-4.23%
3,C=CCn1c(=O)n(CC=C)c(=O)n(CC=C)c1=O,-2.93%
4,Cc1cc(C)cc([N+](=O)[O-])c1,-2.35%
5,CC(=O)OC(C)C,-2.37%
6,CCC(=O)/C=C/C1C(C)=CCCC1(C)C (stereo not given),-3.38%
7,CC(=O)CCc1ccccc1,-1.42%
8,CCCCOCCOCCOCCCC,4.1%
9,Cc1cccc(C)c1O,0.252%
10,O=c1[nH][nH]c(=O)c2cc([N+](=O)[O-])ccc12,1.59%
11,NC(=O)CCCCC(N)=O,0.697%
12,CC(=O)Nc1ccccc1C,1.6%
13,COC(=O)CS,1.68%
14,Cc1cccc([N+](=O)[O-])c1C(=O)O,-3.04%
15,CCOc1cccc(N)c1,4.66%

# Experiment: Cellular Toxicity (caspase-3) SHSY5Y (AID 657);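 note: cells exposed to compound for 16 hours at 37 °C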
# Conditions: SH-SY5Y caspase-3 activation, DMSO zero, 10 µM staurosporine = 100%; series mostly up to 91.7 µM; caspase-3 activation: at the top concentration
# Outline: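 Readout: caspase-cleaved peptide-aminoluciferin substrate driving luciferase light in SH-SY5Y neuroblastoma cells after 16 h treatment. Response normalized to DMSO and 10 uM staurosporine controls.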
row,SMILES,caspase-3 activation
1,Cc1cc(C)c(N)cc1C,-1.22%
2,Cc1cccc2ccccc12,-0.536%
3,C=C(C)C(=O)OCC(C)C,-0.177%
4,O=Cc1ccc(C(=O)O)cc1,-0.0112%
5,CCOc1cc(OCC)c(C(C)=O)cc1OCC,1.6%
6,CCCCC(CC)CNCC(CC)CCCC (stereo not given),-0.677%
7,ICCc1ccccc1,-0.998%
8,Cc1ccccc1C(N)=O,0.661%
9,CNC(=O)c1ccccc1,-0.338%
10,ClCCl,0.284%
11,CC(=O)c1ccc([N+](=O)[O-])cc1,-0.991%
12,BrC(Br)C(Br)Br,0.752%
13,Nc1nc(CC(=O)O)cs1,0.873%
14,O=[N+]([O-])c1cc(C(F)(F)F)ccc1Cl,-0.25%
15,Cc1ccc(C(C)(C)C)cc1,0.315%
16,CC(C)=CCl,-0.392%
17,O=Cc1ccc(Cl)cc1,-1.8%
18,NC(=O)c1cccc([N+](=O)[O-])c1,-0.268%
19,Cc1cc(C)cc([N+](=O)[O-])c1,-0.188%
20,CC(=O)OC(C)C,4.28%
21,CCC(=O)/C=C/C1C(C)=CCCC1(C)C (stereo not given),2.52%
22,CC(=O)CCc1ccccc1,-1.6%
23,Cc1cc(C(=O)O)ccc1[N+](=O)[O-],1.68%
24,Cc1cccc(C)c1O,-0.793%
25,O=c1[nH][nH]c(=O)c2cc([N+](=O)[O-])ccc12,-1.91%
26,CC(C)CCOC(=O)/C=C/c1ccccc1,1.85%
27,ON=C1CCCCC1,0.754%
28,COC(=O)CS,-1.62%
29,Cc1ccc2cccnc2c1,-0.97%
30,Cc1cccc([N+](=O)[O-])c1C(=O)O,0.656%

# Source: PubChem BioAssay (NCATS)
